Sampled rows, rich in hits. Any-hit rate of the full collection: about 21%.
IL-1B inflam inh: inhibitors of inflammasome signaling (IL-1 beta secretion). THP-1 LPS/ATP IL-1B secretion, AlphaLISA, 16 h; stronger effect = lower value. activity change, % at 57.5 µM. 360,000 compounds, 4.7% hits; in the data active = activity change below about -50%; inconclusive = mostly about -30% to -49%; also: % is scaled to controls: 0 for no effect and ±100 for the full control effect
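THP-1 cells pretreated 1 hr with compounds (up to 57.5 uM final), then stimulated with LPS (250 ng/mL final) plus ATP (1.25 mM final); secreted IL-1B measured by AlphaLISA after 16 hr, decreased signal indicating inhibition.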
DT40 TDP1 no CPT: qHTS for Inhibitors of human tyrosyl-DNA phosphodiesterase 1 (TDP1): qHTS in cells in absence of CPT | 420,000 compounds, 15% hits | Potency, µM (top dose mostly 46.2 µM), for inactives: at the highest dose activity change, negative = growth inhibition, hits mostly inhibitors | DT40 Tdp1-/- hTDP1 cells, no CPT, ATP luminescence, 48 h; also: potency is read from the fitted curve at half-maximal effect; % is scaled to controls: 0 for no effect and ±100 for the full control effect; nearly all actives have a fitted effect of over 55% in size
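Seeded 400 DT40-hTDP1 cells/well (vehicle DMSO, no 20 nM CPT); pinned compounds; ≥48 hr at 37 °C; CellTiter-Glo luminescence as viability measure.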
D3 antag: antagonists of human D3 dopamine receptor | P35462 | D3R cells, DiscoveRx beta-arrestin luminescence, antagonist mode; stronger effect = lower value | 360,000 compounds, 2.5% hits | max response, negative = inhibition, %; in the data active = max response below about -50%; inconclusive = no clear call, values can overlap the other calls; also: % is scaled to controls: 0 for no effect and ±100 for the full control effect
Target sequence (P35462 whole entry, looked up): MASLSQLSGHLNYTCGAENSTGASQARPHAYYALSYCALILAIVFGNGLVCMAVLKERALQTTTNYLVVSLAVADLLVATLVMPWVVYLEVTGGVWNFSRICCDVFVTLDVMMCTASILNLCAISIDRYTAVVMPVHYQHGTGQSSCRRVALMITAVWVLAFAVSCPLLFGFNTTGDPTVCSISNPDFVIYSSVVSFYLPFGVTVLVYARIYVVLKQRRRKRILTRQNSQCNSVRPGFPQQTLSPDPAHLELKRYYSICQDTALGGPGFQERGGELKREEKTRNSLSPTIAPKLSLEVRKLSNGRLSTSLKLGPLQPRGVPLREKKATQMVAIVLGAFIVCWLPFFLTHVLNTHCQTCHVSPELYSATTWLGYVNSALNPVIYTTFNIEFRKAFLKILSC
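Cells plated overnight at 1500 cells/well, then exposed to library compounds with dopamine controls for 90 minutes at 37 degrees C. DiscoveRx reagent added for 30–60 minutes at room temperature; luminescence read, quantitative HTS format.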
ClpP mod: qHTS Assay for Activators of ClpP; ATP-dependent Clp protease proteolytic subunit (Bacillus subtilis (strain 168)), P80244; purified B. subtilis ClpP, FRET peptide cleavage, 20 min; Potency, µM (titrated, usually from 57.5 µM), for inactives: top-dose activity change, negative = active; 340,000 compounds, 1.9% hits; AID 651965, 2013; active = well fitted falling curve with a large enough effect; inconclusive = small, poorly fitted or top-dose-only effect; inactive = no such curve, though single readings can be large or run the other way; also: potency is read from the fitted curve at half-maximal effect; the source files actives as falling curves though it sought activators and does not explain the sign; nearly all actives have a fitted effect of over 65% in size
Target sequence (P80244 whole entry, looked up): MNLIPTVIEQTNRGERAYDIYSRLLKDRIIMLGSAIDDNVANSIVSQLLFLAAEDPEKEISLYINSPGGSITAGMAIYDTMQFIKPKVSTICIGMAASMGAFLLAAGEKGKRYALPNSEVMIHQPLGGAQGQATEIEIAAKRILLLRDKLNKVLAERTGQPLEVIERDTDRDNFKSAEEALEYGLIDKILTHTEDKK
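Buffer: 100 mM Tris/HCl pH8, 100 mM KCl, 0.05% low protease BSA, 2.5% glycerol, 0.01% Tween-20. ClpP 10 microg/mL final; 20 min RT; delta FRET normalized to ADEP and DMSO controls.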
TDP1 cell CPT: growth inhibition of DT40 Tdp1-/-;hTDP1 cells with camptothecin (screen for TDP1 inhibitors); chicken DT40 Tdp1-/-;hTDP1 cells + 20 nM CPT, ATP luminescence, 48 h; Potency, µM (highest dose often 46.2 µM), inactives show at the top dose activity change, negative = growth inhibition, most hits filed as inhibitors; 420,000 compounds, 12% hits; AID 686979; also: potency is read from the fitted curve at half-maximal effect; % is scaled to controls: 0 for no effect and ±100 for the full control effect; nearly all actives have a fitted effect of over 55% in size
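Chicken DT40 Tdp1-/- cells complemented with human TDP1, 400 cells/well, exposed to compounds plus 20 nM camptothecin for at least 48 h at 37 C; viability read as ATP content by CellTiter-Glo luminescence.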
D3 ag: agonists of human D3 dopamine receptor. D3R DiscoveRx beta-arrestin cells, luminescence, 90 min. max activation, %. P35462. AID 652048. 410,000 compounds, 0.58% hits; in the data active = max activation above about 30%; also: 0% is about no effect
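Agonist mode: compounds and dopamine controls were applied to plated cells for 90 min at 37 degrees C after an overnight attachment at 1500 cells/well. Luminescent read-out followed 30 - 60 minutes at room temperature with DiscoveRx detection reagent.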
The depositor's hits bear a star; ? = inconclusive; nt = no result shown; ! = not confirmed by another sample. Unless noted, calls follow the shape of the dose curve; as a rule, active = well fitted inhibition curve with a large enough effect; inconclusive = small, poorly fitted or top-dose-only effect; inactive = flat fitted curve, though single readings scatter.

SMILES	IL-1B inflam inh	DT40 TDP1 no CPT	D3 antag	ClpP mod	TDP1 cell CPT	D3 ag
O=C(OCCN1CCN(c2ncc(C(F)(F)F)cc2Cl)CC1)c1ccc(Cl)cc1	-2	?	-83*	0%	-14%	-11
Cc1ccc(S(=O)(=O)c2nnn3c2nc(NCCc2ccccc2)c2sccc23)cc1	nt	?	nt	10µM*	16µM*	-2
CCN(CC)CCSc1c(C(C)C)cnc2c1c(=O)n(C)c(=O)n2C	nt	-2%	nt	0%	4%	-4
COc1ccc(NC(=O)CCS(=O)(=O)c2cc3c4c(c2)CCN4C(=O)CC3)cc1OC	nt	-4%	nt	-2%	-16%	7
CCC(CC)C(=O)Nc1cccc(C(=O)Nc2ccc(S(=O)(=O)Nc3ccc(C)cc3)cc2)c1	?	?	24	-17%	21µM*	-14
C=CCO/N=C(/CCC)C1=C(N)CC(C)(C)CC1=O	38	1%	-8	nt	-2%	-2
CC1(C)N=C(N)N=C(N)N1c1ccccc1	-7	0.13µM*	-4	1%	0.73µM*	4
Cc1nn(-c2nc(-c3ccco3)cc(C(F)(F)F)n2)c(C)c1Cl	22	-4%	22	-7%	15%	3
O=C(N/N=C/c1ccccc1)NC1CCCCC1	-4	?	17	-2%	?	6
Oc1ccc2ccccc2c1CN1CCN(C/C=C/c2ccccc2)CC1	-77*	-13%	-56*	nt	-33%	-26
CCCCOc1cccc(NC(=O)c2cccc(C(=O)Nc3cccc(OCCCC)c3)c2)c1	nt	7.3µM*	nt	4%	18µM*	4
Cc1ccc2nc(SCC(=O)N3c4ccccc4CC3C)c(C)cc2c1 (configuration not stated)	-11	15µM*	22	-19%	23µM*	-6
O=C(c1cccnc1)N1CCCc2ccccc21	0	2%	9	-1%	2%	11
Cc1ccc(C(=O)N2CCN(c3cnn(C)c(=O)c3Cl)CC2)cc1	-5	-9%	-14	nt	-17%	-8
CCOC(=O)c1c(C)[nH]c(C)c1C(=O)CSc1nc2ccccc2c(=O)n1-c1ccc(CC)cc1	0	6.5µM*	27	-1%	12µM*	15
CCCCc1c(Cc2ccccc2)ncn1CCc1ccccc1OC	-58*	5.2µM*	0	-3%	2.9µM*	-5
O=C1c2ccccc2S(=O)(=O)c2cc(N3CCN(c4ccccc4)CC3)ccc21	9	16µM*	78	0%	?	52*
O=C1CC(c2cc(F)cc(F)c2)c2cc3c(cc2N1)OCO3 (configuration not stated)	nt	16µM*	nt	0%	?	17
Cc1cc(C)cc(N=C2NC(=O)/C(=C/c3cccs3)S2)c1	9	13µM*	-4	-2%	?	-5
Cc1c(NS(=O)(=O)c2cccc(C(=O)NCc3cccc(Cl)c3)c2)c(=O)n(-c2ccccc2)n1C	1	0%	1	-1%	4%	12
Cc1cccc(CN2CCc3c([nH]c4ccccc34)C2CC(C)C)n1 (configuration not stated)	?	-106%	1	nt	2%	-10
COc1ccc(NC(=O)c2sc3nc[nH]c(=O)c3c2C)cc1Cl	nt	-19%	nt	29%	-5%	-9
O=C(COC(=O)c1cc(S(=O)(=O)N2CCc3ccccc3C2)ccc1Cl)NCc1ccco1	19	?	-55*	-5%	?	-4
COc1ccc(N/N=C(/C(N)=O)C2=NC(C)(C)Cc3ccccc32)cc1	-17	16µM*	2	1%	16µM*	-3
CCCCc1nc2cc(C(=O)N3CCCC(OCCC)C3)ccc2o1 (configuration not stated)	42	-27%	15	0%	?	2
SMILES	IL-1B inflam inh	DT40 TDP1 no CPT	D3 antag	ClpP mod	TDP1 cell CPT	D3 ag
O=C(N(Cc1ccccc1)c1ccccn1)C12CC3CC(CC(C3)C1)C2	-24	16µM*	?	-3%	26µM*	-4
O=C(NC(=S)Nc1sc2c(c1C(=O)O)CCCC2)c1ccccc1	25	-4%	-20	nt	-3%	-6
CN1CCN(NC(=O)c2cn(-c3ccccc3)nc2-c2cccc(Br)c2)CC1	-136*	?	-11	nt	?	-6
CC(C)N(C)c1ncnc2c1ncn2[C@H]1CN(Cc2ccco2)C[C@@H](CO)O1	1	9%	16	-2%	2%	0
Cc1ccccc1Nc1nc(N)nc(COC(=O)c2ccc([N+](=O)[O-])o2)n1	-5	?	12	0%	?	2
COc1ccc(CN2CCC2(C)C(=O)NCCNC(C)=O)c2ccccc12 (configuration not stated)	18	1%	26	-8%	8%	0
Nc1ncc(-n2cncn2)c(-c2ccc(Cl)cc2)n1	-8	1%	4	nt	13%	-2
O=C(NCCOc1ccccc1)C1=CC=CN2CCS(=O)(=O)N=C12	-4	-3%	-21	32µM*	-11%	-6
CCOC(=O)N/N=C(C)/C=C/c1ccccc1	-3	0.082µM*	22	1%	0.37µM*	5
COc1ccccc1N1CCN(C(=O)COc2cc(C)ccc2C)CC1	-3	16µM*	?	?	?	-9
CCCC(=O)NC1CCCc2c1cnn2-c1ccc(C)c(C)c1 (configuration not stated)	-4	?	11	-1%	-14%	0
Cc1ccc(CNC(=O)c2cccn2-c2nnc(N3CCCC3)s2)cc1	nt	?	nt	-8%	?	13
CCOC(=O)C1CCCN(C(=O)c2ccccc2NC(=O)C2=C(C)OCCS2)C1 (configuration not stated)	3	6%	-13	0%	-7%	-1
